The first assay concerns the target MYL4. The assay can be described thus: pooled miR-30 sensor sort-seq; sequence = guide strand. To be noted: shRNA.
Consider TAGGTGATCTTCATCTCTCCAG, for which the sensor-assay potency score (higher = more potent) is -0.392.
As to TCTTGACATTCATCTCTTCAGG, the sensor-assay potency score (higher = more potent) was -0.927.
The same measure, in the same setting: as for TTGAACTCTTCAATCTGGTCGG, the figure is 0.391.

Another assay addresses MYNN. Described as above. The settings on record: shRNA.
The sequence TTTCTGAAATCCATCAGCCTTC came in with a sensor-assay potency score (higher = more potent) of -0.541.
In turn, TTGAGATTGCTAGAAGTCGCAA displayed a sensor-assay potency score (higher = more potent) of -0.134.
Take TCGATTATTATAATCTCGCAGA: the sensor-assay potency score (higher = more potent) was -0.633.
The sequence TTATGTATTCTCATGTGCCTTC displayed a sensor-assay potency score (higher = more potent) of 0.676.
Regarding TAACAGTGTGCACAATATCTTG, the sensor-assay potency score (higher = more potent) is -1.2.
Sequence TTTTTCTTCACCATGATGCATG gave a sensor-assay potency score (higher = more potent) of -0.931.
With TTTGAGATGACTTTTTCGCTAA, the sensor-assay potency score (higher = more potent) was -0.185.
On to TAAATTTTTAATATCTGTGTAA, for which the sensor-assay potency score (higher = more potent) is -0.492.
In the case of TTTGAGATAGTCAGCAGCCTGA, the sensor-assay potency score (higher = more potent) is -0.243.
TTGACCTCAACAATGTATCTGA displayed a sensor-assay potency score (higher = more potent) of 0.54.
For TGCTTCTGTAGATCGCACCAAA, the sensor-assay potency score (higher = more potent) is -1.32.
In turn, TTATTTGTGCAACTTGTTCTAC registered a sensor-assay potency score (higher = more potent) of 0.0284.

For the origin of these results see the OligoGym collection.
Further: reference of the scale not given here.
